ATXN viability = cell viability loss in ATXN counter-screen; Potency, µM (highest dose often 56.7 µM), usual class: cytotoxic; AID 651635; S2 cells (HEK-293 line with an ATXN2-luciferase reporter) viability, CellTiter-Fluor protease fluorescence, 24 h; actives 0.49% (n = 400,000); further: potency means the concentration at half of the fitted maximal effect; nearly all actives have a fitted effect of over 40% in size
HepG2 tox-1 = counter-screen for TGF-b inhibitors: cytotoxicity in HepG2 cells; actives 0.76% (n = 410,000); AID 588856; HepG2 CAGA-GFP viability, ATP luminescence, 18 h; Potency, µM (top dose mostly 46.1 µM), inactives show top-dose activity change, negative = cytotoxicity, most hits filed as cytotoxic; further: potency means the concentration at half of the fitted maximal effect
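CellTiter-Glo luminescence gave cytotoxicity after 18 hours at 37 degrees C. The cells were HepG2 CAGA-GFP in 1% FBS DMEM, stimulated with 500 pg/mL TGF-beta after compound addition. %Activity was normalised to no-cell wells (complete cell-killing) and DMSO (no toxicity), and curves were fitted and classified.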
CtBP-E1A inh = inhibitors of CtBP/E1A interaction. AlphaScreen GST-E1A/His-CtBP binding, 1536-well; hits give low values. actives 0.49% (n = 340,000). activity change, % (concentration not given with the values). AID 651724; in the data active means activity change below about -65%; inconclusive means mostly about -30% to -63%; further: on the % scale 0 is the no-effect control and ±100 the full control effect
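In 5 uL wells, 23 nL compound meets equimolar GST-E1A and His-CtBP (5X stock 125 nM each) for 2 h, 37 °C. Beads (5X, 50 ug/mL) then 1 h, 37 °C, dark.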
ATXN2 expr inh = inhibitors of ATXN2 expression; HEK-293 ATXN2-luciferase reporter, luminescence, 24 h; Potency, µM (doses to about 57 µM), for the others: top-dose activity change, negative = inhibition, hits mostly inhibitors; actives 0.72% (n = 360,000); AID 1745845; further: potency means the concentration at half of the fitted maximal effect; on the % scale 0 is the no-effect control and ±100 the full control effect; nearly all actives have a fitted effect of over 55% in size
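ATXN2-luciferase reporter cells (luciferase flanked by upstream and downstream ATXN2 gene portions) were treated 24 h at 37 °C with compounds at up to 57 uM. SteadyGlo luminescence gave expression; GF-AFC fluorescence gave viability.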
TGFb inhibitor = inhibitors of TGF-b signaling. HepG2 CAGA-GFP TGF-b/SMAD3 reporter, GFP fluorescence, 18 h; TGF-beta stimulated, 500 pg/mL final. Potency, µM (titrated, usually from 46.1 µM), inactives show at the highest dose activity, negative = inhibition, actives largely listed as inhibitors. actives 1.2% (n = 410,000); further: potency means the concentration at half of the fitted maximal effect; on the % scale 0 is the no-effect control and ±100 the full control effect; nearly all actives have a fitted effect of over 65% in size
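Smad-responsive CAGA-GFP expression was quantified in HEPG2 cells exposed to compounds and 500 pg/mL final TGF-beta for 18 h at 37 degrees C; unstimulated wells defined full inhibition.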
Six1-Eya2 blk = inhibitors of human Six1/Eya2 interaction; activity change, % (no concentration beside the values); AlphaScreen GST-Six1/His-Eya2 binding, biochemical; hits give low values; actives 0.56% (n = 360,000); in the data active means activity change below about -65%; inconclusive means mostly about -30% to -63%; further: on the % scale 0 is the no-effect control and ±100 the full control effect
Target sequence (O00167 whole entry, looked up): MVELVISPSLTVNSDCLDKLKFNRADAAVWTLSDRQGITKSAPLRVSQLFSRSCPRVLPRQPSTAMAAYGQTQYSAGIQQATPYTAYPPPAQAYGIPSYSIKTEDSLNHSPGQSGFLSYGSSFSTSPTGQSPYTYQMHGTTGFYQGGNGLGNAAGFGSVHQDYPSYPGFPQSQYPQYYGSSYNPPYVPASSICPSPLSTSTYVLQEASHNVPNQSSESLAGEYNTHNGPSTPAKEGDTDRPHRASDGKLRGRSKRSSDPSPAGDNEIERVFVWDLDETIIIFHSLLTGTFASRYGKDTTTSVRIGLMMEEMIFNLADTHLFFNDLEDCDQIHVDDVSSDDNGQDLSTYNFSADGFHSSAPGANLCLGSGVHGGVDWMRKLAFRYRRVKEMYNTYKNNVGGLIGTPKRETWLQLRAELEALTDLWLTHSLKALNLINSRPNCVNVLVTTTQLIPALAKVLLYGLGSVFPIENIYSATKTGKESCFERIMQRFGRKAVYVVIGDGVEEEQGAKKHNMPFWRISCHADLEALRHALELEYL
Target sequence (Q15475 whole entry, looked up): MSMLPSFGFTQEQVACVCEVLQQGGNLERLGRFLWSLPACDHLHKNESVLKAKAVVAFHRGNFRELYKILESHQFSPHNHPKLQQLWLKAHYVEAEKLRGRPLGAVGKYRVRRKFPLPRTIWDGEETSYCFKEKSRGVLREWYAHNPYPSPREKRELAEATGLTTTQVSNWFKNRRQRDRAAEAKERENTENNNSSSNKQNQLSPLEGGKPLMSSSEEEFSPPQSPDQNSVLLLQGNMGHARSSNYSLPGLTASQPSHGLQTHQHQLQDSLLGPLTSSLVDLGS
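Homogeneous AlphaScreen proximity assay pairing GST-Six1 with His-tagged Eya2 (added as 5X mix: 250 nM and 500 nM) in 50 mM Tris pH 8.0, 300 mM NaCl, 1 mM TCEP. Glutathione donor and nickel acceptor beads; 1 h, 37 °C, dark.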
TGFb confirm = TGF-b pathway inhibition, cherry-pick retest. shares compounds with TGFb inhibitor. Potency, µM (highest dose often 46.1 µM), for inactives: at the highest dose activity, negative = inhibition, usual class: inhibitors. AID 720534. HepG2 CAGA-GFP TGF-b reporter, GFP fluorescence, 18 h; cells stimulated with TGF-beta, 500 pg/mL. actives 63% (n = 1,600); further: potency means the concentration at half of the fitted maximal effect; on the % scale 0 is the no-effect control and ±100 the full control effect; nearly all actives have a fitted effect of over 65% in size
HepG2 tox-2 = HepG2 cytotoxicity, TGF-b inhibitor counterscreen. shares compounds with TGFb inhibitor. HepG2 CAGA-GFP viability, ATP luminescence, 18 h; cells stimulated with TGF-beta, 500 pg/mL. Potency, µM (top dose mostly 46.1 µM), without a hit: at the highest dose activity, negative = cytotoxicity, most hits filed as inhibitors. actives 27% (n = 1,600). AID 720535; further: potency means the concentration at half of the fitted maximal effect; on the % scale 0 is the no-effect control and ±100 the full control effect; nearly all actives have a fitted effect of over 70% in size
CCL64 TGFb inh = blocks TGF-b signaling in CCL64 reporter cells; shares compounds with TGFb inhibitor; CCL64 CAGA-GFP reporter, TGF-b stimulated, GFP fluorescence, 18 h; Potency, µM (doses to about 46.1 µM), for the others: at the highest dose activity, negative = inhibition, actives largely listed as inhibitors; actives 41% (n = 1,600); further: potency means the concentration at half of the fitted maximal effect; nearly all actives have a fitted effect of over 65% in size
COP TGFb inh = validation of TGF-b inhibitors in HepG2 COP promoter reporter; Potency, µM (titrated, usually from 46.1 µM), for the others: top-dose activity, negative = inhibition, hits mostly inhibitors; shares compounds with TGFb inhibitor; actives 3% (n = 1,600); HepG2 COP-GFP TGF-b reporter, GFP fluorescence, 18 h; cells stimulated by added recombinant TGF-beta; AID 720537; further: potency means the concentration at half of the fitted maximal effect; nearly all actives have a fitted effect of over 70% in size
* hit, by the source's call; i = inactive; ? = inconclusive; · = not tested or not shown; [ ] = remark or other dose. Sampled rows, rich in hits. Any-hit rate of the full collection: about 2.8%. Unless noted, the call rests on the fitted dose curve; in most records, active means well fitted curve in the direction sought with a large enough effect; inconclusive means small, poorly fitted or top-dose-only effect, or another doubt; inactive means no such curve, though single readings can be large; an effect the other way counts as inactive or inconclusive.

SMILES | ATXN viability | HepG2 tox-1 | CtBP-E1A inh | ATXN2 expr inh | TGFb inhibitor | Six1-Eya2 blk | TGFb confirm | HepG2 tox-2 | CCL64 TGFb inh | COP TGFb inh
CCOc1ccc(CCNC(=O)c2cc3c(-c4ccc(OC)c(OC)c4)nn(C)c3s2)cc1OCC | ? | -20% | · | ? | 8% | · | · | · | · | ·
O=c1[nH]c2ccccc2n1C1CCN(C(c2ccccc2)c2nnnn2-c2ccc3c(c2)OCCO3)CC1 (stereo unspecified) | · | 10% | -13 | ? | ? | -15 | · | · | · | ·
O=C(N[C@H]1N=C(c2ccccc2F)c2cccc3c2N(CC3)C1=O)c1cc2ccccc2[nH]1 | ? | · | · | 46% | · | · | · | · | · | ·
Fc1cccc(-c2ccc3c(c2)CN(C(=S)NCCc2ccccc2)Cc2cnnn2-3)c1 | i | -1% | 3 | -31% | 11µM* | 14 | ? | -29% | ? | -7%
O=C1CCCCC1 | i | -4% | -1 | 1% | 3% | 3 | · | · | · | ·
CC[C@H]1OC(=O)C[C@@H](O)[C@H](C)[C@@H](O[C@@H]2O[C@H](C)[C@@H](O[C@H]3C[C@@](C)(O)[C@@H](O)[C@H](C)O3)[C@H](N(C)C)[C@H]2O)[C@@H](CC=O)C[C@@H](C)C(=O)/C=C/C(C)=C/[C@@H]1CO[C@@H]1O[C@H](C)[C@@H](O)[C@@H](OC)[C@H]1OC | i | -2% | 2 | 0% | 8% | -2 | · | · | · | ·
CCCCn1nnnc1C(c1cccc2ccccc12)N1CCC2(CC1)C(=O)NCN2c1ccccc1 (stereo unspecified) | ? | -5% | 0 | -38% | 18µM* | -6 | 15µM* | ? | ? | 60%
CSCC[C@@H](NC(=O)[C@@H](Cc1ccccc1)NC(=O)CNC(=O)CNC(=O)[C@@H](N)Cc1ccc(O)cc1)C(=O)O | · | · | · | 5% | · | · | · | · | · | ·
O=c1c2ccccc2nc(/C=C/c2ccc([N+](=O)[O-])o2)n1-c1ccc(O)cc1 | 10µM* | -63% | 3 | 13µM* | 2.8µM* | -11 | ? | 5.8µM* | 2.3µM* | 22%
CC(N[C@H]1C[C@H]1c1ccccc1)c1ccc2c(c1)OCCO2 (stereo partly specified) | · | · | · | 9% | · | · | · | · | · | ·
NS(=O)(=O)c1ccc(-c2ccc(C=C3C(=O)NC(=O)NC3=O)o2)cc1 | i | -19% | -22 | -2% | 3% | 9 | · | · | · | ·
O=C1NCN(c2ccccc2)C12CCN(C(c1cccs1)c1nnnn1-c1ccc3c(c1)OCCO3)CC2 (stereo unspecified) | ? | 21% | -15 | -23% | 13µM* | -19 | ? | -27% | 10µM* | 53%
Nc1c2c(nc3sc4c(c13)CCCCC4)CCCC2 | ? | -14% | -12 | -14% | 20µM* | -19 | 15µM* | ? | ? | 94%
COc1ccc(C[C@H]2NC[C@H](O)[C@H]2OC(C)=O)cc1 | ? | -20% | 3 | 0.1µM* | 0.22µM* | 3 | 0.073µM* | 0.65µM* | 0.1µM* | -1%
Clc1cccc(N2Cc3cc(-c4ccccc4)ccc3-n3nncc3C2)c1 | · | 8.9µM* | 0 | 22µM* | 7.9µM* | -19 | 21µM* | ? | 6.5µM* | 32%
CC(=O)OCC12CC(OC(=O)CC(C)C)C(C)=CC1OC1C(O)C(OC(C)=O)C2(C)C12CO2 (stereo unspecified) | ? | -1% | 2 | -71% | -117% | 1 | 0.01µM* | · | 0.0052µM* | 11%
O=c1[nH]c2ccccc2n1C1CCN(C(c2ccccc2OC(F)(F)F)c2nnnn2-c2ccc3c(c2)OCCO3)CC1 (stereo unspecified) | · | -56% | -19 | 13µM* | 8.9µM* | -14 | ? | ? | 8.2µM* | 38%
O=C(Nc1ccc(Cl)cc1)Nc1ccc(Cl)c(Cl)c1 | ? | -21% | 8 | ? | 3.2µM* | 9 | ? | 21µM* | 5.2µM* | 94%
Cc1ccccc1C(=O)Nc1ccc(C(=O)OCc2cc(=O)n3nc(C4CC4)sc3n2)cc1 | ? | -23% | · | ? | 10% | · | · | · | · | ·
COc1ccc(C(c2nnnn2C2CCCCC2)N2CCC3(CC2)C(=O)NCN3c2ccccc2)cc1 (stereo unspecified) | ? | -44% | -8 | ? | ? | -11 | ? | -21% | 18µM* | -4%
CCCCOc1ccc(C(=O)NCCc2csc(-c3ccc(OC)cc3)n2)cc1 | · | -21% | · | · | ? | · | · | · | · | ·
O=[N+]([O-])c1ccc(N2CCOCC2)c2c1no[n+]2[O-] | · | -101% | -26 | · | 3.2µM* | -8 | 18µM* | 13µM* | 5.2µM* | ?
COC(=O)[C@@H](N)CCCN/C(N)=N/[N+](=O)[O-] | i | · | · | 10% | · | · | · | · | · | ·
COc1ccc(S(=O)(=O)N(C)C[C@H]2Oc3c(NC(=O)NC4CCCCC4)cccc3C(=O)N([C@H](C)CO)C[C@@H]2C)cc1 | ? | -15% | -1 | ? | ? | -2 | · | · | · | ·
Nc1nc(F)nc2c1ncn2[C@@H]1O[C@H](CO)[C@@H](O)[C@H]1O | 3.2µM* | -37% | 5 | 2.5µM* | 0.79µM* | -1 | 0.58µM* | 0.46µM* | 1.2µM* | 25%
